Reference: PubChem BioAssay AID793 (The Scripps Research Institute Molecular Screening Center, 2007)
Hit rate of the full screen: of about 140,000 compounds, about 1,400 (1%) were called active. The sample as a whole holds a higher share of actives than the screen did. A number with no mark means an inactive call. Cut-off read from the data, not from the text of the source: active = inhibition above about 17%; inactive = the rest.

The compounds below were run against Neuropeptide Y receptor type 2 (Homo sapiens) (UniProt P49146) (assay: blockers of human neuropeptide Y Y2 receptor – cell-based, primary screen (AID 793;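 note: 0% = vehicle with agonist challenge and 100% = reference antagonist with challenge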)). Settings: NPY-Y2 expressing cells, antagonist mode; at 2.7 µM; stronger effect = higher value.
Chain of Neuropeptide Y receptor type 2 (Homo sapiens) (P49146 whole entry, looked up): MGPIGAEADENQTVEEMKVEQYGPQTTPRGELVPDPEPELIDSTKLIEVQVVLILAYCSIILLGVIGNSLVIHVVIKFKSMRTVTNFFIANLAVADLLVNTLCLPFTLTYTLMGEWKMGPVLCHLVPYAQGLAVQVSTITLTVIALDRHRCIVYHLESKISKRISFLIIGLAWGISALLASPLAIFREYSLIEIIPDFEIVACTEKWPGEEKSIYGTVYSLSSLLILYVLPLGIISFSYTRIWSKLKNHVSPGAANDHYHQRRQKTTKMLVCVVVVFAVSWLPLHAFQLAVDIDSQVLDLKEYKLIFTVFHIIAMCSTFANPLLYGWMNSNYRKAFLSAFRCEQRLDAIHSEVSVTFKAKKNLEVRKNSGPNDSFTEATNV
For C(=C\c1ccccc1)/CSc1nnc(-c2cccnc2)n1Cc1ccco1, the inhibition was 7.64%.
Work on OCC(CO)(CO)NCc1ccc(-c2ccccc2)cc1 yielded an inhibition of 4.54%.
In the case of COc1ccc(-c2cc(C(=O)n3cnc4ccccc43)c3ccccc3n2)cc1, the inhibition is reported as 58.8% (active).
In the case of O=C(COC(=O)/C(=C/c1cccs1)c1cccs1)NCc1ccccc1Cl, the inhibition is reported as 5.33%.
In the case of CCCCC(O)(CCCC)C(=O)NN(C(=O)CCl)c1ccccc1, the inhibition is reported as 21.9% (active).
In the case of Cc1ccc2[nH]cc(CCNC(=O)c3ccc([N+](=O)[O-])cc3)c2c1, the inhibition is reported as -0.38%.
For O=C(Nc1cccc(S(=O)(=O)N2CCCCC2)c1)c1ccc2c(c1)OCO2, the inhibition was 3.64%.
Cc1cnc(NC(=O)CSc2nnc(-c3ccc(Cl)cc3Cl)n2N)s1 was tested, and the inhibition was 0.61%.
CCS(=O)(=O)n1nc(-c2ccccc2)nc1SCc1ccccc1 was tested, and the inhibition was 11.5%.
With CC(C)CNC(=S)NC(=O)c1ccc(Cl)cc1 the inhibition was 6.88%.
COc1cc2c3c(c1)/C(=C1/SC(=S)NC1=O)C(=O)N3C(C)(C)C=C2C showed an inhibition of -1.35%.
In the case of Cc1ccc(N(NC(=O)C(C)(C)O)C(=O)c2ccccc2)cc1C, the inhibition is reported as 2.31%.
With COc1ccc(Cl)cc1NC(=O)COC(=O)C(CC(C)C)N1C(=O)C2CC=CCC2C1=O (stereo not given) the inhibition was 3.69%.
With Cc1nc2ccccc2cc1C(=O)N/N=C/c1ccc([N+](=O)[O-])cc1 the inhibition was -0.48%.
Compound CC(=O)c1c(Nc2ccccc2)sc(C(=O)c2ccccc2)c1C has an inhibition of 14.2%.
With COc1ccccc1N(C(=O)Cn1nnc2ccccc21)C(C(=O)NCc1ccco1)c1ccc(C)o1 (stereo not given) the inhibition was 26.2% (active).
Cc1cc(C)cc(OCC(=O)Nc2nc3ccc([N+](=O)[O-])cc3s2)c1 gave an inhibition of 1.9%.
Compound CCCC(O)(CCC)C(=O)NN(C(=O)CCl)c1cccc(C)c1 has an inhibition of 8.32%.
COc1cc(NC(=O)c2cc([N+](=O)[O-])ccc2Br)ccc1NC(=O)c1ccco1 was tested, and the inhibition was 31.7% (active).
Work on CCOc1ccc(C(O)Cc2nc3ccccc3n2C)cc1 (stereo not given) yielded an inhibition of 0.15%.
In the case of CN(C)CCCO/N=C(\c1ccccc1)c1ccncc1, the inhibition is reported as 0.64%.
Cc1ccc(S(=O)(=O)N2CCN(CC(=O)N/N=C/c3ccc(Br)s3)CC2)cc1 gave an inhibition of -1.25%.
Compound O=C(COC(=O)c1cc([N+](=O)[O-])ccc1NCc1ccccc1)NC1CCCCC1 has an inhibition of 5.74%.
O=C(Nc1nnc(CCc2ccccc2)s1)C1CCCO1 (stereo not given) showed an inhibition of 3.28%.
In the case of CCOc1ccc(S(=O)(=O)NCCSc2ccccc2)cc1, the inhibition is reported as 20.6% (active).
Work on Cc1ccc(C(=O)N/C(=C/c2cccnc2)C(=O)O)cc1 yielded an inhibition of 2.3%.
CCCCNC(=O)C1(c2ccc(OC)cc2)CCOCC1 gave an inhibition of 3.6%.
Compound CCOC12CC(C)(C)CC(C)(CC3=C1C(=O)CC(C)(C)C3)C2 (stereo not given) has an inhibition of 3.39%.
Cc1[nH]c2ccccc2c1C(=O)COC(=O)c1c(-c2ccccc2)noc1C was tested, and the inhibition was -0.4%.
Cc1ccc(C2=NN(C)c3nc4ccccc4n3C2)cc1 was tested, and the inhibition was 18.8% (active).
Compound C/C(=N\NC(=O)CNC(=O)C(c1ccccc1)c1ccccc1)c1ccc(C)cc1 has an inhibition of 1.86%.
With COc1ccc(OCCCC(=O)NCCc2ccccc2)cc1 the inhibition was 4.05%.
Compound COc1cccc2c(O)cc(=O)n(C)c12 has an inhibition of 1.18%.
Compound CCC[C@@H]1C[C@@]1(CCC)[C@@H](NC(=O)c1ccccc1)c1ccc(C(=O)OC)cc1 has an inhibition of 6.17%.
Work on COc1ccc(CCn2nnnc2C(c2ccccc2)N2CCN(C)CC2)cc1OC (stereo not given) yielded an inhibition of 5.97%.
With COc1ccc(-c2nn(-c3ccccc3)cc2/C=N/Nc2ccccn2)cc1OC the inhibition was 9.59%.
With Cc1ccc(S(=O)(=O)NNC(=O)Nc2cccc3ccccc23)cc1 the inhibition was 1.93%.
CSCc1ccc(C(=O)Nc2cc(C)cc(C)c2)cc1 was tested, and the inhibition was 3.07%.
For CCCn1c(C(O)c2cc(OC)ccc2OC)nc2ccccc21 (stereo not given), the inhibition was 4.69%.
Cc1ccc(CN2CCN(/N=C/c3cccnc3)CC2)c(C)c1 gave an inhibition of 2.92%.
O=C(CN1C(=O)NC2(CCCCC2)C1=O)NCCC1=CCCCC1 gave an inhibition of 0.27%.
For COc1ccccc1Nc1ncnc2c1oc1ccccc12, the inhibition was 19.4% (active).
With CCC/C=C(\CCC)C(NC(=O)Cc1ccccc1)c1ccc(C(=O)OC)cc1 (stereo not given) the inhibition was 20.7% (active).
With C/C(=N\Nc1ncc(Cl)cc1Cl)c1ccc(S(=O)(=O)NCc2ccco2)cc1 the inhibition was 2.79%.
N=c1n(Cc2ccc(Cl)cc2)c2ccccc2n1CC(O)c1ccco1 (stereo not given) was tested, and the inhibition was 18.4% (active).
NC(=O)CC[C@@H]1NC(=O)[C@H](CO)NC(=O)c2cc([N+](=O)[O-])cc(I)c2NCC[C@@H](C(N)=O)NC1=O was tested, and the inhibition was 0.11%.
CCCC(C)C(=O)OCC(=O)Nc1c(Br)cc(C)cc1Br (stereo not given) showed an inhibition of 3.68%.
O=C(NC1CC1)c1cccc(Br)c1 gave an inhibition of 1.02%.
COCCNC(=O)c1onc(CSc2cccc(C)c2)c1C(=O)O was tested, and the inhibition was 5.73%.
Compound COc1ccc(/C=C/C(=O)c2cc(Br)ccc(=O)c2O)cc1 has an inhibition of 5.15%.
Work on Cc1cc2c(c(=O)n1C)C(C(C)C)C(C#N)=C(N)O2 (stereo not given) yielded an inhibition of -0.27%.
For O=C(Nc1nnc(SCc2ccc(Cl)cc2Cl)s1)C1COc2ccccc2O1 (stereo not given), the inhibition was -1.05%.
Work on CCc1cccc(NC(=O)CCC(=O)O)c1 yielded an inhibition of 1.58%.
CC(Nc1nc(N2CCCC2)nc2ccccc12)c1ccccc1 (stereo not given) was tested, and the inhibition was 54.6% (active).
For C=CCSc1nc2c(c(=O)[nH]1)C(C(C)C)C(C#N)=C(N)O2 (stereo not given), the inhibition was 121% (active).
Cc1nccn1CC(=O)N/N=C/c1ccc(O)c(O)c1 gave an inhibition of 0.1%.
Cc1ccc(Sc2cc(N3CCOCC3)nc(-c3ccccc3)n2)cc1 showed an inhibition of -0.14%.
In the case of CCCCOC(=O)Nc1sc2nc(C)cc(C)c2c1-n1cccc1, the inhibition is reported as 4.45%.
With COc1ccc(-c2nn(-c3ccccc3)cc2C(=O)Nc2nccs2)cc1OC the inhibition was 17.6% (active).
CCN1CCN(c2ccc([N+](=O)[O-])cc2C(=O)c2ccc(Cl)cc2)CC1 was tested, and the inhibition was 22.2% (active).
Compound Cc1ccsc1C(=O)N/N=C/c1ccc([N+](=O)[O-])cc1 has an inhibition of 1.67%.
Work on C/C(N)=C(/C#N)C(=O)COC(=O)c1cc(-c2ccc(C)cc2)nc2ccccc12 yielded an inhibition of -0.91%.
For CCOc1ccc(C(=O)Nc2nccs2)cc1[N+](=O)[O-], the inhibition was -0.69%.
Work on CCn1cc(CNC(=O)c2cc([N+](=O)[O-])c(C)c([N+](=O)[O-])c2)cn1 yielded an inhibition of 2.2%.
CCCCCNC(=O)c1cccnc1SCC(=O)Nc1ccccc1OC gave an inhibition of 1.23%.
Cn1c(=O)c2c(nc(SCC(=O)Nc3ccccc3N3CCCCC3)n2C)n(C)c1=O was tested, and the inhibition was 3.41%.
With O=C(CC(=O)Nc1ccc(Cl)c(Cl)c1)N/N=C/c1ccc(O)cc1 the inhibition was -3.17%.
In the case of COc1ccc2c(c1)C(C)=CC(C)(C)N2C(=O)Nc1ccccc1, the inhibition is reported as 0.85%.
COc1cc(C(=O)Nc2oc(-c3ccccc3)c(-c3ccccc3)c2C#N)cc(OC)c1OC gave an inhibition of 0.05%.
In the case of CCOc1ccc(C(O)Cn2c(=N)n(CCN3CCCCC3)c3ccccc32)cc1 (stereo not given), the inhibition is reported as 18.8% (active).
With N#Cc1c(NC(=O)CCCN2C(=O)c3ccccc3C2=O)oc(-c2ccccc2)c1-c1ccccc1 the inhibition was 20.4% (active).
C/C(Cc1ccccc1)=N\NC(=O)CNC(=O)c1cccc(Br)c1 gave an inhibition of 2.91%.
O=C(Nc1ccc(N2C(=O)c3cccc4cccc(c34)C2=O)cc1)c1ccc(N2CCCCC2)c([N+](=O)[O-])c1 showed an inhibition of 0.97%.
CCCCOc1ccc(C(=O)NCc2ccncc2)cc1 gave an inhibition of -1.04%.
With Cc1ccc(CCC(=O)Nc2ncc(Cc3cc(Cl)ccc3Cl)s2)o1 the inhibition was 24.4% (active).
For CCn1nc(C)c(/C=N/NC(=O)Cc2ccc(Cl)cc2)c1C, the inhibition was 2.23%.
For O=C(Nc1cn(-c2ccccc2)nc1-c1ccccc1)c1ccccc1, the inhibition was 9.26%.
CCCC(=O)Nc1cccc(NC(=S)NC(=O)C(C)Oc2ccc(Cl)cc2Cl)c1 (stereo not given) gave an inhibition of 0.34%.
Work on Cc1cc(C)n(CC(O)CN(c2ccccc2)S(=O)(=O)c2ccc3ccccc3c2)n1 (stereo not given) yielded an inhibition of -0.03%.
With COc1ccc(Cl)cc1-n1c(C)cc(C(=O)OCC(=O)N2CC(=O)Nc3ccccc32)c1C the inhibition was -0.44%.
With O=C(Nc1nnc(SCc2c(Cl)cccc2Cl)s1)C1CCCO1 (stereo not given) the inhibition was 22.4% (active).
O=C(CSc1nc2ccccc2o1)N1c2ccccc2Sc2ccc(Cl)cc21 gave an inhibition of 6.15%.
For Cc1ccc(S(=O)(=O)NCCSc2ccccc2)cc1[N+](=O)[O-], the inhibition was 13.3%.
Compound O=C(Nc1ccccc1N1CCCCC1)c1cccc(F)c1 has an inhibition of 8.36%.
With COc1ccc(/C(N)=N/OC(=O)CCCc2ccccc2)cc1 the inhibition was 22.3% (active).
O=C(Oc1ccccc1)Oc1ccc2c(c1)oc(=O)c1ccccc12 was tested, and the inhibition was 23.1% (active).
CCN1CCC2(CC1)N=C(c1ccc(F)cc1)C(=S)N2C(=O)c1ccc(C)cc1 showed an inhibition of 1.56%.
Work on CCC1=NN(C(=O)Cc2ccc([N+](=O)[O-])cc2)C(O)(c2ccc(Br)cc2)C1 (stereo not given) yielded an inhibition of 4%.
Cc1ccccc1N1CCN(CCCOc2ccc3c(C)cc(=O)oc3c2)CC1 was tested, and the inhibition was 22.1% (active).
For O=C(/C=C/c1cnc2ccccc2n1)NC1CCCCCC1, the inhibition was 5.1%.
In the case of COc1ccc(N2CCN(Cc3nnc(-c4ccccc4)o3)CC2)cc1, the inhibition is reported as 3.16%.
Compound O=C(O)/C(=C/c1cccnc1)NC(=O)c1ccccc1 has an inhibition of 0.95%.
In the case of Cc1ccc(CC(=O)Nc2ccc(OC(F)F)c(Cl)c2)cc1C, the inhibition is reported as 1.54%.
In the case of O=C(CC(=O)N/N=C\c1cccc(Cl)c1Cl)NCc1ccccc1, the inhibition is reported as 13.3%.
For Cc1cc(C(=O)OCC(=O)N2c3ccccc3NC(=O)C2(C)C)c(C)n1-c1ccccc1, the inhibition was 20.1% (active).
